From PubChem BioAssay AID574 (The Scripps Research Institute Molecular Screening Center, 2007)
The whole screen tested about 65,000 compounds, of which about 450 (0.69%) were called active. The sample holds actives, similar compounds and a random draw of the others, so the mix is not that of the screen.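 How the source made its calls: active means activation above a set limit, the screen-wide mean activation plus 3 SD (cut at about 8.5% in these data); inactive means the rest.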

The compounds below were run against 5-hydroxytryptamine receptor 1E (Homo sapiens) (UniProt P28566) (assay: 5-HT1E receptor agonists, primary screen, cell-based, HTS (AID 574;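 further: 100% = positive control agonist at 1 µM giving full maximal response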)). Settings: CHO 5-HT1E Ga15 NFAT-bla reporter, FRET; at 6 µM; hits give high values.
Chain of 5-hydroxytryptamine receptor 1E (Homo sapiens) (P28566 whole entry, looked up): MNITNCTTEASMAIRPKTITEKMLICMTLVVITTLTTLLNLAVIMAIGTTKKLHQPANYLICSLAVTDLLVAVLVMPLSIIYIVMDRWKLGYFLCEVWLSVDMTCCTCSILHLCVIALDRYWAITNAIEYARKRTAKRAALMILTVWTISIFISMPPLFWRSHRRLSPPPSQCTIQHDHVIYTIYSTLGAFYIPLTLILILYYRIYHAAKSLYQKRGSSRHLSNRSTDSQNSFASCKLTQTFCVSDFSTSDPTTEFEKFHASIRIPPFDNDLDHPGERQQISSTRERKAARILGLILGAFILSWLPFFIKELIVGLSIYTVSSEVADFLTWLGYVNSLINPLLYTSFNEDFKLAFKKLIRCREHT
For COc1ccc(CN2CCN(c3ccccc3F)CC2)c(OC)c1, the activation was 54.1% (active). Fc1cccc(F)c1CN1CCN(Cc2c(F)cccc2F)CC1 was tested, and the activation was 1.1% (inactive). With O=C1NC(=O)C(C/C=C/c2ccccc2)C(=O)N1 the activation was 0.1% (inactive). With CC[N+]1(C)CCCC(OC(=O)C(O)(c2ccccc2)c2ccccc2)C1 (stereo not given) the activation was -0.1% (inactive). COc1ccccc1CN1CCN(C(=O)Cc2ccccc2)CC1 was tested, and the activation was -0.5% (inactive). CC(=NC1CCN(Cc2ccccc2)CC1)c1c(O)n(C)c(=O)n(C)c1=O was tested, and the activation was 0% (inactive). In the case of c1ccc2sc(C3CCCNC3)nc2c1 (stereo not given), the activation is reported as 98.8% (active). With Cc1ccc(P(=S)(c2ccc(C)o2)N2CCOCC2)o1 the activation was -1.7% (inactive). In the case of CC(C)c1ccc(OCC(=O)N2CCN(C)CC2)c(Br)c1, the activation is reported as -1.2% (inactive). For CCOP(=S)(OCC)SCOC(=O)NCC(=O)OC, the activation was -0.2% (inactive).
